From PubChem BioAssay (NCATS)
Several values for one entry are separate records, joined by “and”; a condition that tells them apart may be missing. Equal values may be shown once. Inconclusive results are not listed. Entries that show only a call come without a potency. A structure can be active in one record and inactive in another. Activity calls are given as the source filed them. The call rests on the fitted dose curve; in most records, active means well fitted inhibition curve with a large enough effect; inconclusive means small, poorly fitted or top-dose-only effect; inactive means flat fitted curve, though single readings scatter.

Assay: P-glycoprotein substrates identified in KB-8-5-11 adenocarcinoma cell line, qHTS therapeutic library screen (AID 1346987); further: nearly all actives have a fitted effect of over 65% in size
Settings: KB-8-5-11 (P-gp overexpressing) viability, CellTiter-Glo, 72 h; series mostly up to 44.5 µM
Procedure, shortened: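 P-gp-mediated resistance screen: KB-8-5-11 cells treated 72 h with compounds in dose-response. CellTiter-Glo viability.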
Potency means the concentration at half of the fitted maximal effect.

| SMILES | Potency |
| --- | --- |
| CC=CC(=O)N(CC)c1ccccc1C | inactive |
| O=C(CCN1CCN(C(=O)OCc2cc(Cl)cc(Cl)c2)CC1)c1ccc2[nH]c(=O)oc2c1 | inactive |
| NC(=O)c1cccc(-c2cc(Nc3ccc(OC(F)(F)F)cc3)ncn2)c1 | inactive |
| CC1CCC(C(=O)N(c2cc(C#CC(C)(C)C)sc2C(=O)O)C2CCC(O)CC2)CC1 (stereo not drawn) | inactive |
| CCC(=O)O[C@]1(C(=O)CO)CC[C@H]2[C@@H]3CCC4=CC(=O)CC[C@]4(C)[C@@H]3CC[C@@]21C | inactive |
| O=C(O)[C@H]1O[C@H](Oc2cc3oc(-c4ccccc4)cc(=O)c3c(O)c2O)[C@H](O)[C@@H](O)[C@H]1O | inactive |
| COc1cc(NC(=O)c2ccc(-c3ccc(Cl)cc3)o2)cc(OC)c1 | inactive |
| Cc1c(NC(=O)c2ccc(C(C)(C)C)cc2)cccc1-c1cn(C)c(=O)c(Nc2ccc(C(=O)N3CCOCC3)cc2)n1 | inactive |
| CON=C(C(=O)N[C@@H]1C(=O)N2C(C(=O)OCOC(=O)C(C)(C)C)=C(C=Cc3scnc3C)CS[C@H]12)c1csc(N)n1 | inactive |
| COCCOc1nc(-c2ccc(Cl)c(Cl)c2)n(-c2ccc(NC(=O)CCl)cc2)n1 | inactive and 14.6 µM (active) |
| N[C@@]1(C(=O)O)CS(=O)(=O)[C@H]2[C@H](C(=O)O)[C@H]21 | inactive |
| O=C1NC(=O)C(=Cc2ccc(-c3ccc(F)cc3)o2)S1 | inactive |
| CN(C[C@@H]1COCCO1)S(=O)(=O)Nc1ccc2ccc3ncc(-c4cnn(C)c4)cc3c(=O)c2c1 | 18.7 µM (active) and 18.4 µM (active) |
| COc1cc(O)c2c(c1)C(=O)c1cc(C)cc(O)c1C2=O | inactive |
| O=C1c2c(O)cc(O)cc2O[C@H](c2cc(O)c(O)c(O)c2)[C@H]1O | inactive |
| O=C(O)C=Cc1ccc(O)c(O)c1 | inactive |
| Cc1nnc(C(C)C)n1C1C[C@H]2CC[C@@H](C1)N2CC[C@H](NC(=O)C1CCC(F)(F)CC1)c1ccccc1 (stereo partly drawn) | inactive |
| CCS(=O)(=O)N1CC(CC#N)(n2cc(-c3ncnc4[nH]ccc34)cn2)C1 | inactive |
| CC#CCn1c(N2CCC[C@@H](N)C2)nc2c1c(=O)n(Cc1nc(C)c3ccccc3n1)c(=O)n2C | inactive |
| O=C(CCc1ccc(O)cc1)c1c(O)cc(O)cc1O[C@@H]1O[C@H](CO)[C@H](O)[C@H](O)[C@H]1O | inactive |
| N#CC1(c2ccc(NC(=O)c3cccnc3NCc3ccncc3)cc2)CCCC1 | inactive |
| COc1ccc2cc(-c3nc(-c4ccc(S(C)=O)cc4)[nH]c3-c3ccncc3)ccc2c1 (stereo not drawn) | inactive |
| Cn1c(N2CCCCS2(=O)=O)nc(C(=O)NCc2ccc(F)cc2)c(O)c1=O | inactive |
